# PubChem BioAssay AID1159580 (chemical genetic matrix, 2015)
# Out of some 5,500 compounds screened, about 2,000 (36%) were called active. Another 18% or so got no clear call; they are omitted. This is one part of the list. A number with no mark means an inactive call. Cut-off read from the data, not from the text of the source: active = normalized growth mostly below about 0.91 (no sharp cut-off); inconclusive = no clear call, values can overlap the other calls; inactive = mostly above about 0.92.
# Test: chemical genetic growth profiling, strain panel (AID 1159580);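 note: tested at 20 µM; growth read once vehicle control cultures reached saturation at 30 °C; 1 = growth at the plate median or of vehicle wells; lower values mean less growth of the strain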
# Conditions: growth OD
compound,measurement,setting,value
C#C[C@]1(O)CCC2C3CCC4=CC(=O)CC[C@@H]4C3CC[C@@]21C (some centres undefined),normalized growth,"S. cerevisiae deletion strains, locus YJR066W, strain TOR1, hits give low values",0.909
same,normalized growth,"S. cerevisiae deletion strains, locus YKL009W, strain mrt4, hits give low values",0.954
same,normalized growth,"S. cerevisiae deletion strains, locus YKL068W, hits give low values",0.989
same,normalized growth,"S. cerevisiae deletion strains, locus YKL085W, strain MDH1 (second series), hits give low values",0.986
same,normalized growth,"S. cerevisiae deletion strains, locus YKL085W, strain MDH1, hits give low values",0.986
same,normalized growth,"S. cerevisiae deletion strains, locus YKL160W, strain elf1, hits give low values",1.01
same,normalized growth,"S. cerevisiae deletion strains, locus YKL190W, strain CNB1, hits give low values",0.977
same,normalized growth,"S. cerevisiae deletion strains, locus YKR001C, strain vps1, hits give low values",0.946
same,normalized growth,"S. cerevisiae deletion strains, locus YKR026C, strain gcn3, hits give low values",0.979
same,normalized growth,"S. cerevisiae deletion strains, locus YKR091W, strain srl3, hits give low values",0.982
same,normalized growth,"S. cerevisiae deletion strains, locus YLL001W, strain dnm1, hits give low values",0.972
same,normalized growth,"S. cerevisiae deletion strains, locus YLL026W, hits give low values",0.994
same,normalized growth,"S. cerevisiae deletion strains, locus YLL041C, strain sdh2, hits give low values",0.974
same,normalized growth,"S. cerevisiae deletion strains, locus YLR027C, strain aat2, hits give low values",0.983
same,normalized growth,"S. cerevisiae deletion strains, locus YLR039C, strain RIC1, hits give low values",0.862
same,normalized growth,"S. cerevisiae deletion strains, locus YLR058C, strain SHM2, hits give low values",0.989
same,normalized growth,"S. cerevisiae deletion strains, locus YLR102C, strain apc9, hits give low values",0.978
same,normalized growth,"S. cerevisiae deletion strains, locus YLR113W, strain HOG1, hits give low values",0.958
same,normalized growth,"S. cerevisiae deletion strains, locus YLR221C, strain rsa3, hits give low values",0.991
same,normalized growth,"S. cerevisiae deletion strains, locus YLR258W, strain gsy2, hits give low values",0.993
same,normalized growth,"S. cerevisiae deletion strains, locus YLR262C, strain YPT6 (second series), hits give low values",0.916
same,normalized growth,"S. cerevisiae deletion strains, locus YLR262C, strain YPT6, hits give low values",0.818
same,normalized growth,"S. cerevisiae deletion strains, locus YLR268W, strain sec22, hits give low values",0.94
same,normalized growth,"S. cerevisiae deletion strains, locus YLR320W, strain mms22, hits give low values",0.98
same,normalized growth,"S. cerevisiae deletion strains, locus YLR330W, strain CHS5, hits give low values",0.995
same,normalized growth,"S. cerevisiae deletion strains, locus YLR342W, strain FKS1 (second series), hits give low values",0.923
same,normalized growth,"S. cerevisiae deletion strains, locus YLR342W, strain FKS1, hits give low values",0.976
same,normalized growth,"S. cerevisiae deletion strains, locus YLR357W, strain rsc2, hits give low values",0.988
same,normalized growth,"S. cerevisiae deletion strains, locus YLR370C, strain arc18, hits give low values",0.969
same,normalized growth,"S. cerevisiae deletion strains, locus YLR371W, strain rom2, hits give low values",0.983
same,normalized growth,"S. cerevisiae deletion strains, locus YLR384C, strain iki3, hits give low values",0.982
same,normalized growth,"S. cerevisiae deletion strains, locus YLR418C, strain cdc73, hits give low values",0.915
same,normalized growth,"S. cerevisiae deletion strains, locus YML016C, strain PPZ1, hits give low values",0.991
same,normalized growth,"S. cerevisiae deletion strains, locus YML032C, strain rad52, hits give low values",0.978
same,normalized growth,"S. cerevisiae deletion strains, locus YML120C, strain ndi1, hits give low values",0.977
same,normalized growth,"S. cerevisiae deletion strains, locus YML124C, strain tub3, hits give low values",0.98
same,normalized growth,"S. cerevisiae deletion strains, locus YMR058W, strain fet3, hits give low values",0.965
same,normalized growth,"S. cerevisiae deletion strains, locus YMR078C, strain ctf18, hits give low values",0.964
same,normalized growth,"S. cerevisiae deletion strains, locus YMR125W, strain sto1, hits give low values",0.995
same,normalized growth,"S. cerevisiae deletion strains, locus YMR129W, hits give low values",0.974
same,normalized growth,"S. cerevisiae deletion strains, locus YMR205C, strain PFK2, hits give low values",0.985
same,normalized growth,"S. cerevisiae deletion strains, locus YMR223W, strain ubp8, hits give low values",0.971
same,normalized growth,"S. cerevisiae deletion strains, locus YMR231W, strain pep5, hits give low values",0.981
same,normalized growth,"S. cerevisiae deletion strains, locus YMR307W, strain GAS1, hits give low values",0.874
same,normalized growth,"S. cerevisiae deletion strains, locus YNL067W, strain RPL9B, hits give low values",0.969
same,normalized growth,"S. cerevisiae deletion strains, locus YNL071W, strain lat1, hits give low values",0.964
same,normalized growth,"S. cerevisiae deletion strains, locus YNL128W, strain TEP1, hits give low values",0.992
same,normalized growth,"S. cerevisiae deletion strains, locus YNL183C, strain NPR1, hits give low values",0.924
same,normalized growth,"S. cerevisiae deletion strains, locus YNL209W, strain ssb2, hits give low values",0.997
same,normalized growth,"S. cerevisiae deletion strains, locus YNL233W, strain BNI4, hits give low values",0.996
same,normalized growth,"S. cerevisiae deletion strains, locus YNL248C, strain rpa49, hits give low values",0.985
same,normalized growth,"S. cerevisiae deletion strains, locus YNL250W, strain rad50, hits give low values",0.981
same,normalized growth,"S. cerevisiae deletion strains, locus YNL271C, strain bni1, hits give low values",0.964
same,normalized growth,"S. cerevisiae deletion strains, locus YNL298W, strain CLA4, hits give low values",0.976
same,normalized growth,"S. cerevisiae deletion strains, locus YNL307C, strain MCK1, hits give low values",0.902 (active)
same,normalized growth,"S. cerevisiae deletion strains, locus YNL322C, strain KRE1 (second series), hits give low values",0.98
same,normalized growth,"S. cerevisiae deletion strains, locus YNR049C, strain mso1, hits give low values",0.984
same,normalized growth,"S. cerevisiae deletion strains, locus YNR052C, strain pop2, hits give low values",0.97
same,normalized growth,"S. cerevisiae deletion strains, locus YOL006C, strain TOP1, hits give low values",0.919
same,normalized growth,"S. cerevisiae deletion strains, locus YOL012C, strain htz1",1.68
same,normalized growth,"S. cerevisiae deletion strains, locus YOL147C, strain pex11, hits give low values",0.983
same,normalized growth,"S. cerevisiae deletion strains, locus YOR001W, strain rrp6, hits give low values",0.943
same,normalized growth,"S. cerevisiae deletion strains, locus YOR061W, strain CKA2, hits give low values",0.985
same,normalized growth,"S. cerevisiae deletion strains, locus YOR069W, strain VPS5, hits give low values",0.988
same,normalized growth,"S. cerevisiae deletion strains, locus YOR070C, strain gyp1, hits give low values",0.986
same,normalized growth,"S. cerevisiae deletion strains, locus YOR080W, strain dia2, hits give low values",0.994
same,normalized growth,"S. cerevisiae deletion strains, locus YOR083W, strain WHI5, hits give low values",1.03
same,normalized growth,"S. cerevisiae deletion strains, locus YOR106W, strain vam3, hits give low values",0.999
same,normalized growth,"S. cerevisiae deletion strains, locus YOR136W, strain idh2, hits give low values",0.997
same,normalized growth,"S. cerevisiae deletion strains, locus YOR144C, strain elg1, hits give low values",0.98
same,normalized growth,"S. cerevisiae deletion strains, locus YOR184W, strain ser1, hits give low values",0.848 (active)
same,normalized growth,"S. cerevisiae deletion strains, locus YOR231W, strain MKK1, hits give low values",0.984
same,normalized growth,"S. cerevisiae deletion strains, locus YOR265W, strain rbl2, hits give low values",0.983
same,normalized growth,"S. cerevisiae deletion strains, locus YOR270C, strain vph1, hits give low values",0.901
same,normalized growth,"S. cerevisiae deletion strains, locus YOR290C, strain snf2, hits give low values",0.981
same,normalized growth,"S. cerevisiae deletion strains, locus YOR316C, strain cot1, hits give low values",0.978
same,normalized growth,"S. cerevisiae deletion strains, locus YPL051W, strain arl3, hits give low values",0.986
same,normalized growth,"S. cerevisiae deletion strains, locus YPL055C, strain LGE1, hits give low values",0.997
same,normalized growth,"S. cerevisiae deletion strains, locus YPL078C, strain atp4, hits give low values",0.974
same,normalized growth,"S. cerevisiae deletion strains, locus YPL106C, strain sse1, hits give low values",1.06
same,normalized growth,"S. cerevisiae deletion strains, locus YPL240C, strain hsp82, hits give low values",0.991
same,normalized growth,"S. cerevisiae deletion strains, locus YPL241C, strain CIN2, hits give low values",0.996
same,normalized growth,"S. cerevisiae deletion strains, locus YPL256C, strain CLN2, hits give low values",0.942
same,normalized growth,"S. cerevisiae deletion strains, locus YPR119W, strain clb2, hits give low values",0.982
same,normalized growth,"S. cerevisiae deletion strains, locus YPR141C, strain kar3, hits give low values",0.982
same,normalized growth,"S. cerevisiae deletion strains, locus YPR163C, strain tif3, hits give low values",0.986
same,normalized growth,"S. cerevisiae deletion strains, locus YPR167C, strain met16, hits give low values",0.977
same,normalized growth,"S. cerevisiae deletion strains, strain wtn01, hits give low values",0.962
same,normalized growth,"S. cerevisiae strains, strain wild type, hits give low values",0.986
